Test results as given in the supplement of paper PMC13380429.
Unmarked numbers belong to inactive results.

Test system: Vero E6 infected with SARS-CoV-2
Test: inhibition of SARS-CoV-2 cytopathic effect; higher = more antiviral protection, active = above 15
Settings: 48 h

Compound | inhibition of SARS-CoV-2 cytopathic effect (1 nM) | inhibition of SARS-CoV-2 cytopathic effect (8.33 nM) | inhibition of SARS-CoV-2 cytopathic effect (100 nM) | inhibition of SARS-CoV-2 cytopathic effect (833.33 nM) | inhibition of SARS-CoV-2 cytopathic effect (10000 nM)
N[C@@H](C[C@@H](F)C(=O)O)C(=O)O | 0.4% | 1.43% | 2.09% | -2.92% | -1.49%
COc1ccc(NC(=O)c2ccc(-c3ccc(-c4noc(C)n4)cc3C)cc2)cc1N1CCN(C)CC1 | 4.92% | 6.46% | 0.49% | -1.73% | 36.7% (active)
O=C(/C=C/c1ccccc1)NC(NC(=S)Nc1cccc2cccnc12)C(Cl)(Cl)Cl (stereo not given) [salubrinal] | 3.2% | 0.1% | 1.16% | -0.28% | 1.23%
C[C@]12CC[C@H](O)CC1=CC[C@@H]1[C@@H]2CC[C@]2(C)C(n3cnc4ccccc43)=CC[C@@H]12 [galeterone] | -0.79% | 0.99% | 0.05% | -5.02% | -6.94%
COc1cccc(CN(C(=O)CC(C)(C)C)[C@H]2C[C@@H](C(=O)N3CCNCC3)N(Cc3ccc4c(c3)OCO4)C2)c1 | 7.37% | 2.78% | 5.86% | -0.43% | -2.99%
NS(=O)(=O)C#Cc1ccccc1 [pifithrin-mu] | 2.15% | 5.91% | 2.87% | 4.85% | 22.5% (active)
CCOC(=O)[C@H](CCc1ccccc1)N[C@@H](C)C(=O)N1Cc2cc(OC)c(OC)cc2C[C@H]1C(=O)O [moexipril] | -1.91% | 1.34% | -0.63% | -0.22% | 0.1%
CN1C[C@@H](NS(=O)(=O)N(C)C)C[C@@H]2c3cccc4c3c(cn4C)C[C@H]21 [mesulergine] | -0.67% | 0.79% | 0.56% | 0.39% | 1.25%
CCS(=O)(=O)N(C)[C@H]1c2cc(C#N)ccc2OC(C)(C)[C@@H]1O [chromanol-293B-(-)-[3R,4S]] | 0.15% | -2.19% | 0.8% | 1.12% | -1.64%
Cc1cc(C)c(S(=O)(=O)Nc2ccccc2C(F)(F)F)c(C)c1 | 2.1% | 6.17% | 4.56% | 2.55% | 4.64%
CC[C@H]1OC(=O)[C@H](C)[C@@H](O[C@H]2C[C@@](C)(OC)[C@@H](O)[C@H](C)O2)[C@H](C)[C@@H](O[C@@H]2O[C@H](C)C[C@H](N(C)C)[C@H]2O)[C@](C)(O)C[C@@H](C)CN(C)[C@H](C)[C@@H](O)[C@]1(C)O [azithromycin] | 0.31% | 1.86% | 2% | 0.56% | 0.92%
Nc1nc2[nH]cc(CCc3ccc(C(=O)N[C@@H](CCC(=O)O)C(=O)O)cc3)c2c(=O)[nH]1 [pemetrexed] | -1.03% | 0.64% | 1.39% | -2.48% | -1.3%
c1ccc2c(Cc3c[nH]c4ccccc34)c[nH]c2c1 [3,3'-diindolylmethane] | 0.74% | 0.3% | 4.3% | 4.76% | 3.8%
COc1ccc2c(O[C@@H]3C[C@H]4C(=O)N[C@]5(C(=O)NS(=O)(=O)C6CC6)C[C@H]5/C=C\CCCCN(C)C(=O)[C@@H]4C3)cc(-c3nc(C(C)C)cs3)nc2c1C [simeprevir] | -0.41% | 3.7% | 2.68% | -2.31% | 2.37%
O=S(=O)(F)Cc1ccccc1 [phenylmethylsulfonyl-fluoride] | -2.45% | -1.22% | 2.93% | 0.75% | 1.71%
CC(=O)NCCCS(=O)(=O)O [acamprosate] | -2.95% | 1.47% | -2.01% | -3.15% | -1.78%
CC(=O)Nc1ccc(OCC(O)CNC(C)C)cc1 (stereo not given) [practolol] | 0.44% | 0.3% | 0.26% | 2.84% | 5.44%
COc1cc2c(=O)c(-c3ccc(O)cc3)coc2cc1O [glycitein] | 1.2% | -0.34% | -0.96% | -2.13% | -1.58%
CN(C(=O)Cc1ccccc1)[C@H](CN1CCCC1)c1ccccc1 | -2.98% | -0.14% | 0.52% | 0.85% | -1.59%
OCCN1C[C@H](O)[C@@H](O)[C@H](O)[C@H]1CO [miglitol] | -4.01% | -3.41% | 52.1% (active) | -3.71% | -4.78%

Compound | inhibition of SARS-CoV-2 cytopathic effect (1 nM) | inhibition of SARS-CoV-2 cytopathic effect (8.33 nM) | inhibition of SARS-CoV-2 cytopathic effect (100 nM) | inhibition of SARS-CoV-2 cytopathic effect (833.33 nM) | inhibition of SARS-CoV-2 cytopathic effect (10000 nM)
C[C@@H]1CC(=O)c2c(ccc3c2C(=O)c2cccc(O)c2C3=O)C1 [ochromycinone] | -3.4% | -1.61% | -3.55% | -1.87% | -3.84%
CCN(CCCCOC(=O)c1ccc(OC)c(OC)c1)C(C)Cc1ccc(OC)cc1 (stereo not given) [mebeverine] | 1.37% | -1.75% | -0.83% | -1.35% | -3.11%
Cc1ccc(CC2(O)CCN(CCOc3ccc(O)cc3)CC2)cc1 | -5.34% | 1.47% | 3.16% | -0.31% | 1.64%
CCN(CC)c1ccc(/C=N/NC(=O)c2ccc(O)cc2)cc1 | -0.79% | 2.18% | 0.82% | -0.79% | 0.11%
CN(CCOP(=O)(O)O)C(=N)N [creatinol-phosphate] | -1.02% | 2.42% | 0.89% | -2.46% | -1.58%
N.N.[Cl][Pt][Cl] [cisplatin] | 1.16% | 0.86% | 0.61% | 3.21% | 1.76%
CN1C(=O)N[C@H](Cc2c[nH]c3c(Cl)cccc23)C1=O [necrostatin-2] | -3.13% | -7.04% | -6.01% | -0.96% | -5.96%
Cc1ccc(NC(=O)C2(c3ccc4c(c3)OC(F)(F)O4)CC2)nc1-c1cccc(C(=O)O)c1 [lumacaftor] | 2.48% | 0.38% | -1.4% | -0.17% | 1.24%
C/C(=N\NC(=N)N)c1cc(NC(=O)CCCCCCCCC(=O)Nc2cc(/C(C)=N/NC(=N)N)cc(/C(C)=N/NC(=N)N)c2)cc(/C(C)=N/NC(=N)N)c1 [semapimod] | 1.18% | 2.42% | 5.39% | 7.62% | 7.5%
O=C1c2c(O)cc(O)cc2O[C@H](c2cc(O)c(O)c(O)c2)[C@H]1O [dihydromyricetin] | 2.39% | 3.54% | 1.66% | 1.69% | -1.52%
C[C@@H]1C[C@H]2[C@@H]3CCC4=CC(=O)C=C[C@]4(C)[C@@]3(F)[C@@H](O)C[C@]2(C)[C@H]1C(=O)CO [desoximetasone] | -2.66% | 0.15% | -1.47% | 1.96% | 0.8%
Oc1ccc(-c2nc3cc(O)cc(Br)c3o2)cc1 | 0.68% | 1.49% | 2.09% | 4.89% | 2.95%
Cc1cccc(-c2[nH]c(C(C)(C)C)nc2-c2ccc3nccnc3c2)n1 | 3.48% | -0.18% | 0.8% | 0.91% | 1.69%
CN1CCC(c2c[nH]c3ccc(O)cc23)CC1 | -0.56% | 2.91% | 0.58% | 3.92% | -0.8%
COc1c(C)cnc(Cn2cnc3c(Cl)nc(N)nc32)c1C | -0.38% | 2.24% | 0.07% | 3.31% | 6.01%
COc1ccccc1OCC(O)CNC(C)C (stereo not given) [moprolol] | -0.33% | -2.22% | -0.82% | -3.01% | -2.72%
NC(=O)c1ccc(I)c([N+](=O)[O-])c1 [iniparib] | 0.64% | 1.76% | 0.16% | 2.29% | 3.53%
NC(=O)OCC(O)COc1ccc(Cl)cc1 (stereo not given) [chlorphensin-carbamate] | 2.19% | -1.72% | 1.24% | 2.98% | 4.44%
CC(C)C(N)=O [isobutyramide] | 4.35% | 1.02% | 2.22% | 2.44% | 0.68%
